# Results: the supplement of paper PMC12350171
# Structures can show the parent of a compound that is named as a salt. Values without a mark were called inactive.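 How the source made its calls: active = AUC significantly below DMSO controls by Student t-fit with adjusted P under 0.01; inactive = not significantly reduced.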
# System: Haemophilus parainfluenzae
# Assay: growth AUC normalised to DMSO control (fraction of control); higher = less growth inhibition, active = hit call of the paper
# Conditions: 20 µM
# Outline: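 For the AUC endpoint, growth curves were integrated by the trapezoidal rule up to the exponential-to-stationary transition and normalised to DMSO controls on the same plate. The curves came from OD578 readings taken hourly for 24 h, in three biological replicates. Pathogens had been passaged anaerobically twice and inoculated at an OD578 of 0.01 into pre-reduced mGAM plates carrying 20 μM compound and 1% DMSO, sealed with breathable membranes. Medium for Haemophilus parainfluenzae also contained hemin and NAD.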
row,SMILES,growth AUC normalised to DMSO control
1,C[C@@H]1C[C@H]2[C@@H]3C[C@H](F)C4=CC(=O)C=C[C@]4(C)[C@@]3(Cl)[C@@H](O)C[C@]2(C)[C@H]1C(=O)COC(=O)C(C)(C)C [Clocortolone pivalate],1.73
2,CCCC(CCC)C(=O)O [Valproic acid],1.04
3,C[C@H]1[C@H](NC(=O)/C(=N\OC(C)(C)C(=O)O)c2csc(N)n2)C(=O)N1S(=O)(=O)O [Aztreonam],0.0582 (active)
4,CCCCN1CCCCC1C(=O)Nc1c(C)cccc1C (centres undefined) [Bupivacaine hydrochloride],0.967
5,Clc1ccc2nsnc2c1NC1=NCCN1 [Tizanidine hydrochloride],0.965
6,O=C(O)c1cn(-c2ccc(F)cc2)c2cc(N3CCNCC3)c(F)cc2c1=O [Sarafloxacin],0.0521 (active)
7,CN(C)C(=O)C(CCN1CCC(O)(c2ccc(Cl)cc2)CC1)(c1ccccc1)c1ccccc1 [Loperamide hydrochloride],1
8,COC1=CC(=O)C[C@@H](C)[C@]12Oc1c(Cl)c(OC)cc(OC)c1C2=O [Griseofulvin],1.02
9,OC(c1cc(C(F)(F)F)nc2c(C(F)(F)F)cccc12)C1CCCCN1 (centres undefined) [Mefloquine hydrochloride],0.903
10,COc1cc([S+](C)[O-])ccc1-c1nc2cccnc2[nH]1 (centres undefined) [Sulmazole],1
11,c1ccc(CN(CC2=NCCN2)c2ccccc2)cc1 [Antazoline hydrochloride],1.01
12,CN1CCN(c2c(F)cc3c(=O)c(C(=O)O)cn4c3c2SCC4)CC1 [Rufloxacin],0.0692 (active)
13,COCCCOc1ccnc(C[S+]([O-])c2nc3ccccc3[nH]2)c1C (centres undefined) [Rabeprazole sodium salt],0.985
14,CN(C)CCCO[C@@H]1[C@H]2OC(C)(C)O[C@H]2O[C@@H]1[C@H](O)CO [Amiprilose hydrochloride],0.963
15,CCCNC(C)C(=O)Nc1c(C)csc1C(=O)OC (centres undefined) [Articaine hydrochloride],1.01
16,O=C(O)c1cc(=O)c2c(OCC(O)COc3cccc4oc(C(=O)O)cc(=O)c34)cccc2o1 [Cromolyn disodium salt],1.01
17,O=C(O)c1cc(-c2ccc(F)cc2F)ccc1O [Diflunisal],0.916
18,Nc1ccc(C(=O)NCC(=O)O)cc1 [Aminohippuric acid],1
19,CCN1CCC[C@H]1CNC(=O)c1c(O)c(Cl)cc(Cl)c1OC [Raclopride],0.944
20,N=C(N=C(N)N)N1CCOCC1 [Moroxidine hydrochloride],1

row,SMILES,growth AUC normalised to DMSO control
1,CC1(C)[C@@H](OC(=O)CCC(=O)O)CC[C@]2(C)[C@H]3C(=O)C=C4[C@@H]5C[C@@](C)(C(=O)O)CC[C@]5(C)CC[C@@]4(C)[C@]3(C)CC[C@@H]12 [Carbenoxolone disodium salt],0.964
2,CC(C)(C)NC(=O)[C@@H]1C[C@@H]2CCCC[C@@H]2CN1C[C@@H](O)[C@H](Cc1ccccc1)NC(=O)[C@H](CC(N)=O)NC(=O)c1ccc2ccccc2n1 [Saquinavir mesylate],1.63
3,c1ccc([C@H]2CN3CCSC3=N2)cc1 [Levamisole hydrochloride],0.991
4,CCC1(c2ccccc2)NC(=O)N(C)C1=O (centres undefined) [Mephenytoin],1.04
5,COc1ccccc1OCC(O)CN1CCN(CC(=O)Nc2c(C)cccc2C)CC1 (centres undefined) [Ranolazine],1.03
6,COC(=O)Nc1nc2cc(C(=O)c3ccc(F)cc3)ccc2[nH]1 [Flubendazol],1.02
7,CN(C)C/C=C(/c1ccc(Br)cc1)c1cccnc1 [Zimelidine dihydrochloride monohydrate],0.972
8,CCN(CC)CCNC(=O)COc1ccc(OC)cc1 [Mefexamide hydrochloride],0.985
9,COc1ccc(-c2cc(=S)ss2)cc1 [Anethole-trithione],1.05
10,CNCC(O)c1ccc(O)c(O)c1 (centres undefined) [Racepinephrine hydrochloride],1.06
11,Cc1c(OCC(F)(F)F)ccnc1C[S+]([O-])c1nc2ccccc2[nH]1 (centres undefined) [Lansoprazole],0.873
12,O=C(c1ccc(OCCN2CCCCC2)cc1)c1c(-c2ccc(O)cc2)sc2cc(O)ccc12 [Raloxifene hydrochloride],0.974
13,CO/N=C(\C(=O)N[C@@H]1C(=O)N2C(C(=O)O)=C(COC(C)=O)CS[C@H]12)c1csc(N)n1 [Cefotaxime sodium salt],0.0499 (active)
14,CCc1c(C)[nH]c2c1C(=O)C(CN1CCOCC1)CC2 (centres undefined) [Molindone hydrochloride],1.01
15,COc1cc2nc(N3CCN(C(=O)C4CCCO4)CC3)nc(N)c2cc1OC (centres undefined) [Terazosin hydrochloride],0.978
16,Nc1nc(=O)n([C@@H]2CS[C@H](CO)O2)cc1F [(-) Emtricitabine],0.97
17,CNC(=C[N+](=O)[O-])NCCSCc1ccc(CN(C)C)o1 [Ranitidine hydrochloride],0.992
18,COc1c(N2CCNC(C)C2)c(F)cc2c(=O)c(C(=O)O)cn(C3CC3)c12 (centres undefined) [Gatifloxacin],0.0535 (active)
19,Cc1cc2c(s1)Nc1ccccc1N=C2N1CCN(C)CC1 [Olanzapine],1.02
